112 sequences from the supplement of paper PMC3334620 can be followed below.

In all, about 33,000 sequences were measured (“E-score (-0.5 to 0.5)”: median about -0.016, highest 2% from about 0.3 on). The entries come from a sample that favours the highest values as a whole.

The target in this test is T1, Yer184c (UniProt P39961).
T1 sequence: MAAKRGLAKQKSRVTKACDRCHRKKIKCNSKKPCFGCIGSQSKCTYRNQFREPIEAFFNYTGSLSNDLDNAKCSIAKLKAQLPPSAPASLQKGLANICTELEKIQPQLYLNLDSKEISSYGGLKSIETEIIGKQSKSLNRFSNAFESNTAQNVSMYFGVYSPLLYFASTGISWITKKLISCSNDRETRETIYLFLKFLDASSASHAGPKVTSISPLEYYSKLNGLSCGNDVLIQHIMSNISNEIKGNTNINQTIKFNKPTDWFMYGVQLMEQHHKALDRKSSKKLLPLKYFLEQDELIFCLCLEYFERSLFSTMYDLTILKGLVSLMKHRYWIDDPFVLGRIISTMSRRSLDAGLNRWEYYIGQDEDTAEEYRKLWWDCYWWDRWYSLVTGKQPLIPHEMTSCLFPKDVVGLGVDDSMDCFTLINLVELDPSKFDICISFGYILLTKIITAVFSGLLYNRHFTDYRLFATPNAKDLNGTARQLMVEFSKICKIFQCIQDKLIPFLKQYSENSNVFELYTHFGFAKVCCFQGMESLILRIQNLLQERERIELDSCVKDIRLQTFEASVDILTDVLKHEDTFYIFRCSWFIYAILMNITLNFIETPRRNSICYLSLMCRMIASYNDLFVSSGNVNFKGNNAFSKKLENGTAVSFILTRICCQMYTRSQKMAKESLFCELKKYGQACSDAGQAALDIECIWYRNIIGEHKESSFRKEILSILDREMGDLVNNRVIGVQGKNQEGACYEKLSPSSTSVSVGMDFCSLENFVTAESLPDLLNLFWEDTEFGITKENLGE
Kind of test: PBM E-score (8-mer binding enrichment) (E-score (-0.5 to 0.5)); higher = stronger / more preferred TF binding. As to conditions: protein concentration: 100 nM; construct: GST-full length. Here is the method:
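Universal 'all 10-mer' protein binding microarrays (Agilent AMADID 015681) probed with GST-tagged S. cerevisiae TFs (full-length or DBD) made by in vitro transcription/translation (PURExpress), about 100-200 nM. Bound TF was detected with fluorescent anti-GST. Each ungapped 8-mer (which stands for itself and its reverse complement) is scored by the PBM enrichment score (E-score), a modified Wilcoxon-Mann-Whitney statistic from -0.5 to +0.5, computed with the Universal PBM Analysis Suite. Scale: above 0.35 generally sequence-specific binding.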
For ATTCGCCC, the “PBM E-score” value is -0.127.

As for ACCACGGA, the “PBM E-score” value is 0.107.

Consider CTGGCTGC, for which the “PBM E-score” value stood at -0.198.

Take GTACAATA: the “PBM E-score” value is 0.188.

Consider CCGGCGCG, for which the “PBM E-score” value is 0.305.

Turning to CTCTTCAA, the “PBM E-score” value came out at -0.129.

Regarding AGGCATGG, the “PBM E-score” value is -0.0826.

As for GCGGCTCA, the “PBM E-score” value was found to be 0.2.

As for TTGGAAAA, the “PBM E-score” value turned out to be 0.134.

With CCCCGGCC, the “PBM E-score” value was 0.0277.

Take GCCCTTCA: the “PBM E-score” value was determined as -0.0881.

With TAATATTA, the “PBM E-score” value amounted to 0.381.

For GCCGGATA, the “PBM E-score” value was found to be 0.354.

For ACCTCACT, the “PBM E-score” value came out at -0.0518.

For the sequence CCGAGCCA, the “PBM E-score” value turned out to be 0.219.

On to CGTATTGC, for which the “PBM E-score” value amounted to 0.0559.

Regarding ATATAAAT, the “PBM E-score” value turned out to be 0.305.

ATTCGGGC: the “PBM E-score” value was 0.141.

Consider GTCGGCAA, for which the “PBM E-score” value turned out to be 0.263.

Take GCTCCAAA: the “PBM E-score” value is -0.0747.

For the sequence CCAGATCA, the “PBM E-score” value was 0.135.

In the case of AGGGATAG, the “PBM E-score” value worked out at -0.208.

Turning to GGGCTAGA, the “PBM E-score” value came to -0.183.

Regarding CCTACTGA, the “PBM E-score” value is -0.151.

As to GAGGTGCC, the “PBM E-score” value was 0.0277.

Regarding CCGGATCG, the “PBM E-score” value worked out at 0.352.

Consider AACCGGTC, for which the “PBM E-score” value came to 0.229.

Turning to TCATCGCA, the “PBM E-score” value amounted to -0.0385.

As for CTGCAACA, the “PBM E-score” value was 0.152.

For the sequence ATCCGATC, the “PBM E-score” value was 0.235.

Regarding TAAGGTGA, the “PBM E-score” value was found to be -0.0772.

Regarding AAATATAT, the “PBM E-score” value was determined as 0.305.

In the case of CATAGCAG, the “PBM E-score” value was -0.293.

On to GAACATTC, for which the “PBM E-score” value came to 0.102.

On to ATTCTCGA, for which the “PBM E-score” value was 0.0246.

Turning to CGGGCCGA, the “PBM E-score” value was 0.308.

Consider ATCGGCAC, for which the “PBM E-score” value was 0.27.

On to CGGATAAC, for which the “PBM E-score” value came to 0.34.

Take ATATATAA: the “PBM E-score” value was determined as 0.339.

Turning to AGTGCCGC, the “PBM E-score” value was found to be 0.123.

Take CTGTGGGC: the “PBM E-score” value is -0.192.

For the sequence TCAATGGA, the “PBM E-score” value was -0.0551.

Consider TCCGAGAA, for which the “PBM E-score” value turned out to be 0.324.

On to ATCCCTAG, for which the “PBM E-score” value was -0.0477.

For the sequence AATTCCGG, the “PBM E-score” value worked out at 0.387.

As for GTCCGGTA, the “PBM E-score” value is 0.206.

With CAGCCATG, the “PBM E-score” value came out at -0.329.

Turning to CCGGCTTA, the “PBM E-score” value came to 0.33.

Regarding TATATTAA, the “PBM E-score” value was 0.274.

With ATTATCCG, the “PBM E-score” value came to 0.36.

On to AATCGGCA, for which the “PBM E-score” value is 0.289.

Turning to CAAACGGA, the “PBM E-score” value was found to be 0.267.

With CGCCGGCA, the “PBM E-score” value was determined as 0.345.

As for ATGTGTCG, the “PBM E-score” value turned out to be -0.0246.

With TACGGCAA, the “PBM E-score” value is 0.158.

GCCGGTAC: the “PBM E-score” value came to 0.229.

Turning to CGCGGAGA, the “PBM E-score” value amounted to 0.308.

In the case of CTTCCAAA, the “PBM E-score” value is 0.0435.

For GTTCCGCA, the “PBM E-score” value was 0.268.

Turning to ACGCCGAA, the “PBM E-score” value was determined as 0.343.

Take CTCGGATA: the “PBM E-score” value stood at 0.305.

In the case of AGGAACAG, the “PBM E-score” value was -0.19.

For the sequence AAATTGCC, the “PBM E-score” value is 0.168.

For the sequence CACGGATG, the “PBM E-score” value was 0.108.

In the case of AAACGGAT, the “PBM E-score” value was 0.313.

Consider TCAGATCA, for which the “PBM E-score” value was -0.00186.

For ACGGCAAA, the “PBM E-score” value stood at 0.211.

For ATGTCCGA, the “PBM E-score” value is 0.231.

ACCGAAGA: the “PBM E-score” value is 0.344.

For the sequence TGGCATAA, the “PBM E-score” value was 0.139.

CATCGAAG: the “PBM E-score” value was -0.0421.

Turning to ACACTCGC, the “PBM E-score” value came out at 0.0547.

Turning to ACGGCGTA, the “PBM E-score” value worked out at 0.0111.

For the sequence AGTCTCAG, the “PBM E-score” value was -0.104.

In the case of AGTTGTAG, the “PBM E-score” value came to 0.0893.

For TAGCCGGA, the “PBM E-score” value stood at 0.401.

Take CGGATAAG: the “PBM E-score” value came out at 0.217.

Regarding CACCATCC, the “PBM E-score” value was -0.292.

Take AGCGGTGA: the “PBM E-score” value is -0.0103.

On to GAGTTAGC, for which the “PBM E-score” value was -0.0328.

Consider ACGCCGAT, for which the “PBM E-score” value was 0.151.

As for CACGTTCG, the “PBM E-score” value turned out to be -0.203.

On to CCGATTCA, for which the “PBM E-score” value was 0.0391.

In the case of ACCCCGCG, the “PBM E-score” value was -0.119.

For the sequence CTGTGCTA, the “PBM E-score” value was -0.119.

For the sequence ATTTATCC, the “PBM E-score” value came out at 0.314.

On to CTCCGCAG, for which the “PBM E-score” value was determined as -0.136.

As to AGAACGGC, the “PBM E-score” value turned out to be 0.176.

Turning to GTATGATA, the “PBM E-score” value was 0.226.

In the case of CCTAGTTA, the “PBM E-score” value was 0.0429.

CACCGGAC: the “PBM E-score” value stood at 0.268.

Take CATGCAAC: the “PBM E-score” value was determined as -0.00764.

In the case of TTAGGCAA, the “PBM E-score” value is -0.168.

In the case of ATAGAAAT, the “PBM E-score” value amounted to 0.318.

For the sequence AACGGAAT, the “PBM E-score” value amounted to 0.365.

In the case of ACTATCGA, the “PBM E-score” value came out at -0.203.

Take AGAACAAG: the “PBM E-score” value is 0.143.

In the case of CTGGGCGA, the “PBM E-score” value was found to be -0.206.

On to ACAACCGA, for which the “PBM E-score” value came to 0.261.

Consider CCGGGAAA, for which the “PBM E-score” value worked out at 0.35.

For ATCACGGG, the “PBM E-score” value is -0.164.

As for GAAGCCGA, the “PBM E-score” value is 0.287.

As for AATCCGCT, the “PBM E-score” value was -0.0489.

As for CCCCAGGG, the “PBM E-score” value is -0.297.

On to GGGCCGAA, for which the “PBM E-score” value came to 0.243.

In the case of CATCAGAG, the “PBM E-score” value was determined as -0.0413.

For the sequence CGGGCTAA, the “PBM E-score” value was 0.0904.

CGGATGAG: the “PBM E-score” value is 0.171.

On to CGAGCCCC, for which the “PBM E-score” value is -0.186.

For the sequence CAACATCG, the “PBM E-score” value was 0.0608.

On to ACCATTGC, for which the “PBM E-score” value turned out to be -0.0741.

Consider CCTTAAGG, for which the “PBM E-score” value worked out at -0.0623.
